Results as given in PubChem BioAssay (NCI).
Several values for one entry are separate records, joined by “and”; a condition that tells them apart may be missing. Equal values may be shown once. Compounds without any hit were thinned out: in the full panel of roughly 79,000, 15% have a hit. Values without a mark were called inactive. Activity calls are given as the source filed them. Cut-off read from the data, not from the text of the source: active = growth inhibition above about 70%; inactive = the rest.

Assay: NCI Yeast Anticancer Drug Screen. Data for the rad50 strain (AID 155);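 note: 0% = growth of vehicle-only cultures of the same strain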
Details: S. cerevisiae rad50 strain growth inhibition, stronger effect = higher value; at 50.0 µM unless noted
In short: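 Genetically altered yeast (DNA repair pathway); compound treatment; growth inhibition vs vehicle ctrl.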

| SMILES | growth inhibition |
| --- | --- |
| Nc1ncnc2c1ncn2C1OC(C(O)CO)C(O)C1O (stereo not given) | -0.65% and -17.4% |
| CCCCCCCCCC(=O)N=C(C(N)=O)C(N)=O | -13.2% |
| C#CCOC(=O)c1ccccc1 | 1.15% |
| CNC(=S)C#N | -21.8% |
| O=P(O)(O)c1ccc(-c2ccc(I)cc2)cc1 | 11.7% |
| CCOC(=O)N/N=C/c1ccccc1C | -9.05% |
| NC(=O)N/N=C/c1ccc([N+](=O)[O-])cc1 | 7.35% |
| COc1ccc(C)cc1S(=O)(=O)c1ccc(Cl)cc1[N+](=O)[O-] | -2.55% |
| COC(=O)OCCOC(=O)OC | 3.15% |
| O=C(O)CC(c1ccccc1)C(CC(=O)O)c1ccccc1 (stereo not given) | -3.8% |
| Cc1c(NC(=O)CSC(=S)N(C)C)c(=O)n(-c2ccccc2)n1C | -1.1% |
| NC(=O)c1ccccc1OC(=O)Nc1ccc(F)c([N+](=O)[O-])c1 | 3.75% |
| COc1ccc(CC(C)NN)cc1 (stereo not given) | 93% (active) |
| O=[N+]([O-])c1ccc(NN=C2CCCCC2)c([N+](=O)[O-])c1 | 9.1% |
| CCCCOC(=O)C(C)OC(=O)C(C)Oc1cc(Cl)c(Cl)cc1Cl (stereo not given) | -1.65% |
| CC(=O)Oc1c(C)c2c(c3ncccc13)OC(C)C2 (stereo not given) | 39.2% |
| NNC(=O)CCC(=O)O | 0.75% |
| Nc1nc(Cl)c(N)c(NCC2(CO)CC(Cc3ccccc3)C2)n1 (stereo not given) | 26.4% |
| CC1(C)OCC(N)[C@@H](O)CO1 (stereo not given in full) | 5% |
| Cc1ccc(Cl)cc1NC(=O)c1ccccc1 | 3.45% |

| SMILES | growth inhibition |
| --- | --- |
| COC(=O)/C=C(/Sc1nc(Cl)c(Cl)nc1N)C(=O)OC (tested in a mixture with another compound) | -15.1% |
| C=C1C=C2CCC3C(CCC4(C)C(C(C)CCCC(C)C)CCC34)C2(C)CC1 (stereo not given) | 82.5% (active) |
| Nc1cc2c(cc1[N+](=O)[O-])-c1ccc(Cl)cc1C2=O | 58.5% |
| O=C1c2ccccc2C(=O)c2cc3nc4c5ccccc5c5ccccc5c4nc3cc21 | -35% |
| CCCCOC(=O)c1ccccc1C(=O)Nc1ccccc1 | 7.6% |
| NC(=O)NCCCC(N)C(=O)O (stereo not given) | 7.7% and -23.9% |
| CCOC(OCC)c1cc(=O)[nH]c(NC(C)=O)n1 | -1.15% |
| CS/C(=N\c1nccs1)NC(=O)c1cccc(Cl)c1 | 7.65% |
| O=C(Nc1ccc(Cl)cc1)C(Cl)C(Cl)c1ccc(Cl)cc1 (stereo not given) | -15.6% |
| FC(F)(F)c1ccc2ccc3ccc(Cl)cc3c2c1 | -7.5% |
| O=C1C2C(c3ccccc3)NC(c3ccccc3)C1C(c1ccccc1)NC2c1ccccc1 (stereo not given) | -13.4% |
| CC(=O)CC(C[N+](=O)[O-])c1ccccc1 (stereo not given) | -4.7% |
| CCOC(=O)c1oc2cc(O)ccc2c(=O)c1-c1ccc(OC)c(OC)c1 | 5.95% |
| COc1ccc2nc3cccc([N+](=O)[O-])c3c(NC(C)CN(C)C)c2c1 (stereo not given) | 52% |
| Cc1cc(Cl)cc2c1OC(C)OC2=O (stereo not given) | -7.85% |
| CSc1nc(N)c2cnn(Cc3ccccc3)c2n1 | 28.4% |
| CCOC(=O)Cc1ccc2ccccc2c1 | 7.3% |
| C/C(=N\NC(N)=O)C1(O)CCCCC1 | -15.3% |
| CCC(C)C(O)C(C)C (stereo not given) | 11.3% |
| N#CCN(CC#N)C1CC=CCC1N(CC#N)CC#N (stereo not given) | -26.2% |

Assay: NCI Yeast Anticancer Drug Screen. Data for the mec2-1 strain (AID 157)
Details: S. cerevisiae mec2-1 strain, stronger effect = higher value; at 50.0 µM unless noted
In short: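 Each compound was tested on mec2-1 yeast, a strain altered in DNA damage repair or cell cycle control. Growth inhibition is reported relative to vehicle.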

| SMILES | growth inhibition |
| --- | --- |
| Nc1ncnc2c1ncn2C1OC(C(O)CO)C(O)C1O (stereo not given) | -1.4% and -71.8% |
| CCCCCCCCCC(=O)N=C(C(N)=O)C(N)=O | 18.3% |
| C#CCOC(=O)c1ccccc1 | -5.15% |
| CNC(=S)C#N | -14.4% |
| O=P(O)(O)c1ccc(-c2ccc(I)cc2)cc1 | -15.5% |
| CCOC(=O)N/N=C/c1ccccc1C | -3.15% |
| NC(=O)N/N=C/c1ccc([N+](=O)[O-])cc1 | -2.6% |
| COc1ccc(C)cc1S(=O)(=O)c1ccc(Cl)cc1[N+](=O)[O-] | -11.1% |
| COC(=O)OCCOC(=O)OC | 1.5% |
| O=C(O)CC(c1ccccc1)C(CC(=O)O)c1ccccc1 (stereo not given) | 8.75% |
| Cc1c(NC(=O)CSC(=S)N(C)C)c(=O)n(-c2ccccc2)n1C | -2.45% |
| NC(=O)c1ccccc1OC(=O)Nc1ccc(F)c([N+](=O)[O-])c1 | 26.6% |
| COc1ccc(CC(C)NN)cc1 (stereo not given) | 56.7% |
| O=[N+]([O-])c1ccc(NN=C2CCCCC2)c([N+](=O)[O-])c1 | -18.2% |
| CCCCOC(=O)C(C)OC(=O)C(C)Oc1cc(Cl)c(Cl)cc1Cl (stereo not given) | -3.95% |
| CC(=O)Oc1c(C)c2c(c3ncccc13)OC(C)C2 (stereo not given) | 14.1% |
| NNC(=O)CCC(=O)O | -0.5% |
| Nc1nc(Cl)c(N)c(NCC2(CO)CC(Cc3ccccc3)C2)n1 (stereo not given) | -35.4% |
| CC1(C)OCC(N)[C@@H](O)CO1 (stereo not given in full) | 12.9% |
| Cc1ccc(Cl)cc1NC(=O)c1ccccc1 | -1.25% |

| SMILES | growth inhibition |
| --- | --- |
| COC(=O)/C=C(/Sc1nc(Cl)c(Cl)nc1N)C(=O)OC (tested in a mixture with another compound) | -6.25% |
| C=C1C=C2CCC3C(CCC4(C)C(C(C)CCCC(C)C)CCC34)C2(C)CC1 (stereo not given) | 57.6% |
| Nc1cc2c(cc1[N+](=O)[O-])-c1ccc(Cl)cc1C2=O | -2.45% |
| O=C1c2ccccc2C(=O)c2cc3nc4c5ccccc5c5ccccc5c4nc3cc21 | -21.2% |
| CCCCOC(=O)c1ccccc1C(=O)Nc1ccccc1 | 12.6% |
| NC(=O)NCCCC(N)C(=O)O (stereo not given) | -16.2% and -16.6% |
| CCOC(OCC)c1cc(=O)[nH]c(NC(C)=O)n1 | 0.05% |
| CS/C(=N\c1nccs1)NC(=O)c1cccc(Cl)c1 | 20.4% |
| O=C(Nc1ccc(Cl)cc1)C(Cl)C(Cl)c1ccc(Cl)cc1 (stereo not given) | -6.3% |
| FC(F)(F)c1ccc2ccc3ccc(Cl)cc3c2c1 | -24% |
| O=C1C2C(c3ccccc3)NC(c3ccccc3)C1C(c1ccccc1)NC2c1ccccc1 (stereo not given) | -8.5% |
| CC(=O)CC(C[N+](=O)[O-])c1ccccc1 (stereo not given) | -0.8% |
| CCOC(=O)c1oc2cc(O)ccc2c(=O)c1-c1ccc(OC)c(OC)c1 | -1.7% |
| COc1ccc2nc3cccc([N+](=O)[O-])c3c(NC(C)CN(C)C)c2c1 (stereo not given) | 35.9% |
| Cc1cc(Cl)cc2c1OC(C)OC2=O (stereo not given) | 0.2% |
| CSc1nc(N)c2cnn(Cc3ccccc3)c2n1 | 12.5% |
| CCOC(=O)Cc1ccc2ccccc2c1 | -24.1% |
| C/C(=N\NC(N)=O)C1(O)CCCCC1 | -26.7% |
| CCC(C)C(O)C(C)C (stereo not given) | -18.1% |
| N#CCN(CC#N)C1CC=CCC1N(CC#N)CC#N (stereo not given) | 1% |
